Values joined by “and” are separate entries in the source; they are usually repeats but may differ in a detail not shown here. Identical values can stand only once. Some compounds were tested as several samples or in several runs, with calls that do not always agree. Active and inactive are the calls of the source. The calls were made as follows: active = hit-call score of the fitted dose curve at least 0.9, where 1 is the maximum; inactive = score below 0.9.
Columns and labels:
[1] = read-out: Epidermal growth factor receptor (EGFR), EGFR (gene 1956); experiment: BSK_BE3C_EGFR: BioMAP Diversity Plus: BE3C Assay for Epidermal growth factor receptor (EGFR) Biomarker Activity (AID 2284281); conditions: primary human bronchial epithelial cells
In short: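 Primary human lung bronchial epithelial cells; compound, 24 h; EGFR measured by ELISA; positive-direction fit vs DMSO baseline.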

[2] = read-out: Matrix Metallopeptidase 9 (MMP9), MMP9 (gene 4318); experiment: BSK_BE3C_MMP9: BioMAP Diversity Plus: BE3C Assay for Matrix Metallopeptidase 9 (MMP9) Biomarker Activity (AID 2284283); conditions: primary human bronchial epithelial cells
In short: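 Endpoint is the ELISA MMP-9 signal in human primary bronchial epithelial cultures taken 24 h after chemical dosing. DMSO serves as negative control and baseline, with gain-of-signal fitting.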

[3] = read-out: Plasminogen activator inhibitor-1 (PAI1), SERPINE1 (gene 5054); experiment: BSK_CASM3C_PAI1: BioMAP Diversity Plus: CASM3C Assay for Plasminogen activator inhibitor-1 (PAI1) Biomarker Activity (AID 2284284); conditions: primary human coronary artery smooth muscle cells;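 also: PAI-1 protein level measured by ELISA 24 h after dosing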
[4] = read-out: Vascular cell adhesion molecule 1 (VCAM1), VCAM1 (gene 7412); experiment: BSK_IMphg_VCAM1: BioMAP Diversity Plus: IMphg Assay for Vascular cell adhesion molecule 1 (VCAM1) Biomarker Activity (AID 2284286); conditions: primary human endothelial cells with macrophages
In short: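 Human venular endothelial cells co-cultured with macrophages; VCAM-1 quantified by ELISA 24 h after dosing, fitted in the positive direction against DMSO. Cytotoxicity was checked in parallel cultures by SRB total-protein staining (0.1% SRB after 10% TCA fixation, 560 nm).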

[5] = read-out: Intercellular Adhesion Molecule 1 (ICAM1), ICAM1 (gene 3383); experiment: BSK_hDFCGF_ICAM1: BioMAP Diversity Plus: hDFCGF Assay for Intercellular Adhesion Molecule 1 (ICAM1) Biomarker Activity (AID 2284287); conditions: primary human foreskin fibroblasts
In short: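 Primary human foreskin fibroblasts (hDFCGF system) dosed with chemical; ICAM-1 quantified by ELISA at 24 h relative to DMSO. Parallel SRB total-protein staining to assess overt cytotoxicity.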

CD40, CD40 (gene 958) = experiment: BSK_IMphg_CD40: BioMAP Diversity Plus: IMphg Assay for CD40 Biomarker Activity (AID 2284288); conditions: primary human endothelial cells with macrophages
In short: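 Venular endothelial cells co-cultured with macrophages (human primary), CD40 measured by ELISA 24 h after dosing. Positive-direction fit vs DMSO baseline; cytotoxicity tracked by SRB total-protein staining in parallel cultures.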

[6] = read-out: TIMP metallopeptidase inhibitor 2 (TIMP2), TIMP2 (gene 7077); experiment: BSK_hDFCGF_TIMP2: BioMAP Diversity Plus: hDFCGF Assay for TIMP metallopeptidase inhibitor 2 (TIMP2) Biomarker Activity (AID 2284289); conditions: primary human foreskin fibroblasts
In short: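 Primary human foreskin fibroblasts in the hDFCGF system, dosed for 24 h; TIMP-2 level measured by ELISA, fitted in the positive direction against DMSO; cytotoxicity checked in parallel by sulforhodamine B total protein staining.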

[7] = read-out: Interleukin-1 alpha (IL1a), IL1A (gene 3552); experiment: BSK_IMphg_IL1a: BioMAP Diversity Plus: IMphg Assay for Interleukin-1 alpha (IL1a) Biomarker Activity (AID 2284290); conditions: primary human endothelial cells with macrophages
In short: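 Human venular endothelial cells co-cultured with macrophages, IMphg system. IL-1α is measured by ELISA 24 h after dosing and fitted in the positive direction against DMSO. Cytotoxicity is assessed by SRB staining of parallel cultures.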

[8] = read-out: E-selectin (Homo sapiens) (UniProt P16581); experiment: BSK_IMphg_ESelectin: BioMAP Diversity Plus: IMphg Assay for Eselectin Biomarker Activity (AID 2284291); conditions: primary human endothelial cells with macrophages
In short: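 Human venular endothelial cell–macrophage co-culture, E-selectin measured by ELISA 24 h after chemical dosing. Signal fitted in the positive direction against DMSO as negative control and baseline.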

[9] = BSK_IMphg_SRB: Viability Assessment in the BioMAP Diversity Plus: IMphg Assay (AID 2284292); conditions: primary human endothelial cells with macrophages;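 also: measured one day after compound addition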
In short: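 Human venular endothelial cells with macrophages, 24 h after chemical dosing; total protein by 0.1% SRB staining after 10% TCA fixation, read at 560 nm. Positive-direction fitting versus DMSO baseline.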

[10] = read-out: Macrophage colony-stimulating factor (MCSF), CSF1 (gene 1435); experiment: BSK_IMphg_MCSF: BioMAP Diversity Plus: IMphg Assay for Macrophage colony-stimulating factor (MCSF) Biomarker Activity (AID 2284293); conditions: primary human endothelial cells with macrophages
In short: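 Co-culture of human venular endothelial cells and macrophages, 24 hours of chemical exposure. M-CSF quantified by ELISA, with parallel SRB total-protein staining for cytotoxicity; activity fitted relative to DMSO.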

[11] = read-out: Interleukin-10 (IL10), IL10 (gene 3586); experiment: BSK_IMphg_IL10: BioMAP Diversity Plus: IMphg Assay for Interleukin-10 (IL10) Biomarker Activity (AID 2284294); conditions: primary human endothelial cells with macrophages
In short: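 Human venular endothelial cells cocultured with macrophages, dosed 24 h; IL-10 measured by ELISA, activity relative to DMSO. Cytotoxicity assessed in parallel cultures by sulforhodamine B total-protein staining.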

[12] = BSK_IMphg_SRB.Mphg: Macrophage Viability Assessment in the BioMAP Diversity Plus: IMphg Assay (AID 2284295); conditions: primary human endothelial cells with macrophages
In short: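 Venular endothelial cells co-cultured with macrophages, read 24 h after dosing. Total protein measured by 0.1% SRB staining after 10% TCA fixation, absorbance at 560 nm. Fitted in positive direction against DMSO baseline.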

[13] = read-out: Thrombomodulin, THBD (gene 7056); experiment: BSK_LPS_Thrombomodulin: BioMAP Diversity Plus: LPS Assay for Thrombomodulin Biomarker Activity (AID 2284296); conditions: primary human HUVEC with PBMC
In short: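 Human umbilical vein endothelial cells co-cultured with PBMC and stimulated with LPS; cell-surface thrombomodulin measured by ELISA 24 hours after compound. Gain or loss versus DMSO; cytotoxicity checked by SRB staining in parallel cultures.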

[14] = IUF_NPC2c_oligodendrocyte_migration_120hr: Leibniz Research Institute for Environmental Medicine (IUF) 120-hour Neural Progenitor Cell Migration Assay for Oligodendrocyte Migration (NPC2c) (AID 2284297);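 also: O4-positive oligodendrocyte migration distance divided by radial glia migration distance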
In short: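 Using fetal brain neural progenitor spheres differentiating in N2 medium at 37C, compounds were present for 120 h. Oligodendrocyte migration distance, normalized to radial glia migration, was measured from imaged O4 staining.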

[15] = IUF_NPC2a_radial_glia_migration_120hr: Leibniz Research Institute for Environmental Medicine (IUF) 120-hour Neural Progenitor Cell Migration Assay for Radial Glia Migration (NPC2a) (AID 2284298)
In short: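 Exposure of 0.3 mm primary hNPC spheres runs day 0 to 120 h with a half-volume medium change at day 3. Fixed cells get Hoechst staining; high-content analysis of nuclear positions yields radial glia migration distance per well, compared against DMSO controls.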

[16] = IUF_NPC2a_radial_glia_migration_72hr: Leibniz Research Institute for Environmental Medicine (IUF) 72-hour Neural Progenitor Cell Migration Assay for Radial Glia Migration (NPC2a) (AID 2284299)
In short: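 Human fetal cortex (GW 16-19) neural progenitor spheres, 0.3 mm, plated on poly-D-lysine/laminin in N2 differentiation medium with compound from day 0. Radial glia migration distance (um, sphere core edge to migration edge) measured manually in four directions on 72 h brightfield images; well mean used.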

[17] = IUF_NPC2b_neuronal_migration_120hr: Leibniz Research Institute for Environmental Medicine (IUF) 120-hour Neural Progenitor Cell Migration Assay for Neuron Migration (NPC2b) (AID 2284300)
In short: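 Fetal human NPC spheres migrate on PDL/laminin during 120 h compound treatment; neuronal migration distance, glia-normalized, scored versus DMSO control.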

[18] = IUF_NPC3_neuronal_differentiation_120hr: Leibniz Research Institute for Environmental Medicine (IUF) 120-hour Neuronal Differentiation Assay (NPC3) (AID 2284301)
In short: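 Primary human fetal neural progenitor spheres (GW 16-19, 0.3 mm) plated on poly-D-lysine/laminin in N2 medium, exposed from day 0 for 120 h with half-medium refresh at day 3. TUBB3+ cells as percent of Hoechst nuclei in migration area; DMSO baseline.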

[19] = IUF_NPC4_neurite_length_120hr: Leibniz Research Institute for Environmental Medicine (IUF) 120-hour Neuronal Morphology Assay for Neurite Length (NPC4) (AID 2284302)
In short: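 Human fetal cortex (GW 16-19) neural progenitor spheres, 0.3 mm, were plated on poly-D-lysine/laminin in N2 differentiation medium and exposed from day 0 for 120 h, half-feeding at day 3. Mean TUBB3+ neurite length (µm) came from skeletonized images, relative to DMSO.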

E-selectin (Homo sapiens), sequence (P16581 whole entry, looked up): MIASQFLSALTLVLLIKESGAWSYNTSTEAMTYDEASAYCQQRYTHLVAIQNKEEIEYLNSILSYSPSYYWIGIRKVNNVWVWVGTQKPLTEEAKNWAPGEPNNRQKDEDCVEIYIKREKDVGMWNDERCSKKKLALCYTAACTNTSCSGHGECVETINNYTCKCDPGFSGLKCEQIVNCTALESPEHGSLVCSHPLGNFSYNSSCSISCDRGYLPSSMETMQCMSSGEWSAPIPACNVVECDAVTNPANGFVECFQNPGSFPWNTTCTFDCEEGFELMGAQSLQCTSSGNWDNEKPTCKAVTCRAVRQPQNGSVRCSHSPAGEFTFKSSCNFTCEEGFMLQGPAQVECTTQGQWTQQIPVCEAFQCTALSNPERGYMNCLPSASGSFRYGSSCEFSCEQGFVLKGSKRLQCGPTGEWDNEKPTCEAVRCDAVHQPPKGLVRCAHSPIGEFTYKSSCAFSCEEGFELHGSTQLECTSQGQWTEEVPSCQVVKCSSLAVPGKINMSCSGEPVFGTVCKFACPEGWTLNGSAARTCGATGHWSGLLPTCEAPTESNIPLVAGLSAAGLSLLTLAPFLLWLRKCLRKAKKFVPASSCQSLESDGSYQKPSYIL

C=C(C)C(=O)OCCC(F)(F)C(F)(F)C(F)(F)C(F)(F)C(F)(F)C(F)(F)C(F)(F)C(F)(F)F
outcome [1]: inactive | outcome [2]: inactive | outcome [3]: inactive | outcome [4]: inactive | outcome [5]: inactive | AC50 (CD40, CD40 (gene 958)): 2.53 µM (active) | outcome (CD40, CD40 (gene 958)): inactive | outcome [6]: inactive | outcome [7]: inactive | outcome [8]: inactive | outcome [9]: inactive | outcome [10]: inactive | outcome [11]: inactive | outcome [12]: inactive | outcome [13]: inactive

CC(C)Cc1ccc(C(C)C(=O)O)cc1 (stereo unspecified)
outcome [14]: inactive | outcome [15]: inactive | outcome [16]: inactive | outcome [17]: inactive | outcome [18]: inactive | outcome [19]: inactive

CC(C)CCCC(C)(C)O
outcome [1]: inactive | outcome [2]: inactive | outcome [3]: inactive | outcome [5]: inactive | outcome [6]: inactive | outcome [13]: inactive

O=C(O)C(F)(F)OC(F)(F)C(F)(F)OC(F)(F)C(F)(F)C(F)(F)C(F)(F)F
AC50 [1]: 35 µM (active) and 17.7 µM (active) | outcome [2]: inactive | outcome [3]: inactive | outcome [4]: inactive | outcome [5]: inactive | AC50 (CD40, CD40 (gene 958)): 30 µM (active) | outcome (CD40, CD40 (gene 958)): inactive | outcome [6]: inactive | outcome [7]: inactive | outcome [8]: inactive | outcome [9]: inactive | outcome [10]: inactive | AC50 [11]: 46.5 µM (active) and 49.5 µM (active) | outcome [12]: inactive | outcome [13]: inactive

c1ccc2scnc2c1
outcome [14]: inactive | outcome [15]: inactive | outcome [16]: inactive | outcome [17]: inactive | outcome [18]: inactive | outcome [19]: inactive

OCC(F)(OC(F)(F)C(F)(OC(F)(F)C(F)(F)C(F)(F)F)C(F)(F)F)C(F)(F)F (stereo unspecified)
outcome [1]: inactive | outcome [2]: inactive | outcome [3]: inactive | outcome [4]: inactive | AC50 [5]: 5.06 µM (active) and 2.52 µM (active) | outcome (CD40, CD40 (gene 958)): inactive | AC50 [6]: 2.07 µM (active) and 198 nM (active) | outcome [7]: inactive | AC50 [8]: 5.64 µM (active) and 3.5 µM (active) | AC50 [9]: 6.17 µM (active) | outcome [9]: inactive | outcome [10]: inactive | AC50 [11]: 3.33 µM (active) | outcome [11]: inactive | AC50 [12]: 4.31 µM (active) | outcome [12]: inactive | outcome [13]: inactive

CCCO[Si](OCCC)(OCCC)OCCC
outcome [1]: inactive | outcome [2]: inactive | outcome [3]: inactive | outcome [5]: inactive | outcome [6]: inactive | outcome [13]: inactive

C=C(F)C(=O)OC(C(F)(F)F)C(F)(F)F
outcome [1]: inactive | outcome [2]: inactive | outcome [3]: inactive | outcome [4]: inactive | outcome [5]: inactive | AC50 (CD40, CD40 (gene 958)): 5.95 µM (active) | outcome (CD40, CD40 (gene 958)): inactive | outcome [6]: inactive | outcome [7]: inactive | outcome [8]: inactive | outcome [9]: inactive | outcome [10]: inactive | outcome [11]: inactive | outcome [12]: inactive | outcome [13]: inactive

— PubChem BioAssay (EPA / NIEHS)
